Screening results (PubChem)
Mdm2-MdmX inh: inhibitors of human Mdm2/MdmX interaction | SaOS-2 split-luciferase Mdm2/MdmX complementation, luminescence | inhibition, % at 8 µM | 3% of 330,000 active | AID 485346;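 active = inhibition of at least 50% at 8 µM in the primary screen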
Beta apoptosis: blocks beta cell apoptosis; INS-1E cytokine-induced death, ATP luminescence, 48 h; percent of positive-control rescue, neutral wells zero; protection from apoptosis, % (test concentration not listed); 0.8% of 300,000 active; AID 435005;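 active = Every replicate reaches about 75%, or at least half do and their mean reaches it too, limit read from the data; inconclusive = At least half of replicates reach the limit but their mean does not; inactive = Under half of replicates reach the limit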;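 also: 0% = cytokine-treated negative control wells and 100% = positive control rescue; higher means more ATP so stronger rescue from cytokine killing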
PP1 inh: blocks human PP1-alpha phosphatase, a PP5 counter-screen. inhibition, % at 6.7 µM. 0.9% of 320,000 active. AID 2235. P62136. purified PP1alpha, OMFP fluorescence;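 active = inhibition above the mean inhibition of all tested compounds plus 3 SD, computed separately for each screening campaign, cut at about 15% in these data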
Target sequence (P62136 whole entry, looked up): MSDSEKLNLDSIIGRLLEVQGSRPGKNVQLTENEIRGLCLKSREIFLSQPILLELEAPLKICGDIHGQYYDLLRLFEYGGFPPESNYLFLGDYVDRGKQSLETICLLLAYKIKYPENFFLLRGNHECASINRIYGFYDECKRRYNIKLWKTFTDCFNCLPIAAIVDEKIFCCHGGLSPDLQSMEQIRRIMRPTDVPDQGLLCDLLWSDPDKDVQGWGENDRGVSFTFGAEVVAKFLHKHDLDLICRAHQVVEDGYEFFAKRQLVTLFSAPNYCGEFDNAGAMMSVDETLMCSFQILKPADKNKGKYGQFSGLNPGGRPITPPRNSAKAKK
CSC inhib: cancer stem cell inhibition; AID 2717; cancer stem cell-like cells viability, luminescence; 1.1% of 300,000 active; inhibition, % at 7.5 µM; in the data active = inhibition above about 75%; inconclusive = no clear call, values can overlap the other calls; tested in HMLE shEcad cells
PP5 primary: PP5 (human) phosphatase inhibition | P53041 | purified PP5c, OMFP substrate fluorescence | inhibition, % at 6.7 µM | 0.18% of 320,000 active;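 active = inhibition above the campaign's mean inhibition across all tested compounds plus 3 SD, cut at about 9.5% in these data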;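 also: 0% = DMSO only and 100% = 100 µM cantharidin control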
Calb FLC: affects C. albicans growth with fluconazole; C. albicans CaCi-2 (fluconazole-resistant clinical isolate) + fluconazole, Alamar Blue growth, 48 h; AID 1979; 0.57% of 300,000 active; growth inhibition, % (no concentration beside the values);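 active = growth inhibition above about 58% in most replicates, limit read from the data, passing the limit was not always enough; inconclusive = exactly half the replicates above a set limit; inactive = most replicates below a set limit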;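 also: all wells also contain fluconazole at 8 µg/ml as a sub-toxic cotreatment; 0% = median of DMSO wells and 100% = median of geldanamycin control wells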
Mdm2-MdmX conf: confirmation of human Mdm2/MdmX interaction inhibitors | Mdm2-MdmX binding, luminescent assay | shares compounds with Mdm2-MdmX inh | inhibition, % at 8 µM | AID 489028 | 55% of 10,000 active; in the data active = inhibition above about 40%
FLuc counter: full-length luciferase inhibition in Mdm2/MdmX counter-screen; shares compounds with Mdm2-MdmX inh; SaOS-2 full-length luciferase counterscreen, luminescence; inhibition, % at 8 µM; 77% of 6,200 active; AID 504607;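 active = mean inhibition at 8 µM reaching about 37%, which flags the compound as non-specific, limit read from the data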;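 also: p53-null SaOS-2 cells with luciferase driven by a doxycycline-inducible promoter; compound on cells about two nights before reading with doxycycline added after day one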
* hit, by the source's call; ? = inconclusive; / = no result given. This is a sample that favours compounds with a hit; in the whole collection about 4.9% have one here.

SMILES	Mdm2-MdmX inh	Beta apoptosis	PP1 inh	CSC inhib	PP5 primary	Calb FLC	Mdm2-MdmX conf	FLuc counter
O=c1c2ccccc2sn1-c1ccccc1	76*	26	-1	24	5	-1	6	/
C=CCn1c(C)cc(C(=O)COC(=O)c2ccc(N)c([N+](=O)[O-])c2)c1C	-169	-1	-1	1	2	-5	/	/
Cc1ccccc1-c1nc(CN2CCC(C(=O)NC3CCN(Cc4ccccc4)CC3)CC2)c(C)o1	99*	-4	1	19	1	-2	58*	75*
Cc1ccccc1C(=O)Nc1ccc(-c2nc3ccc(C(=O)c4ccccc4)cc3[nH]2)cc1	67*	14	0	84*	3	1	33	46*
COc1cnc(-c2ccccn2)[nH]c1=O	24	15	-2	6	4	-15	/	/
CC(Sc1nncs1)C(=O)Nc1ccc2c(c1)OCO2 (stereo not drawn)	-15	9	-3	-7	-1	-4	/	/
CCN(CC)CCNC(=O)c1[nH]c2ccc(OCc3ccccc3)cc2c1C	61*	24	-2	83*	5	-2	39	69*
COc1ccc2oc(C(=O)Nc3ccc(S(=O)(=O)N(C)C4CCN(C)CC4)cc3)c(C)c2c1	96*	24	-1	8	-2	10	46*	47*
Cc1ncc(CO)c2cc(C(=O)Nc3cccc(F)c3)c(=Nc3cccc(C(N)=O)c3)oc12	23	13	-1	3	1	-1	/	/
CN[C@H]1CCc2cc(OC)c(OC)c(OC)c2-c2ccc(OC)c(=O)cc21	68*	60	0	46	1	-4	56*	104*
Cc1ccccc1C(=O)NC(CC(C)C)C(=O)OCC(=O)c1c(N)n(C)c(=O)n(C)c1=O (stereo not drawn)	-18	-7	-1	4	1	7	/	/
O=C(N/N=C(\c1ccccc1)c1cccnc1)c1cccc(F)c1	99*	108*	1	109*	0	-5	80*	33
Cc1ccc(S(=O)(=O)c2c(N)n(CCCN(C)C)c3nc4ccccc4nc23)cc1	54*	/	-1	/	0	13	11	/
Cc1cc(Cl)ccc1N(CC(=O)NCc1ccc2c(c1)OCO2)S(C)(=O)=O	13	2	3	-9	-1	-31	/	/
Cc1ccc(Cn2c(CCNc3nc(-c4ccc(Cl)c([N+](=O)[O-])c4)cs3)nc3cc(Cl)c(Cl)cc32)cc1	93*	3	2	54	2	2	-4	/
CCN(Cc1ccccc1)S(=O)(=O)c1ccc(C(=O)N(CCCN(C)C)c2nc3cc(OC)ccc3s2)cc1	50*	5	9	34	2	-1	23	/
O=C(Cc1csc(Nc2nc(=S)[nH]c3ccccc23)n1)NCc1ccccc1Cl	92*	62	-1	/	-1	13	-11	/
O=C(c1ccccc1)C(c1ccccc1)c1ccccc1	-8	3	3	10	3	10	/	/
CC(C)c1ccc(-c2csc3ncnc(N4CCN(C)CC4)c23)cc1	58*	12	0	9	0	-6	57*	39*
CCCN1C/C(=C/c2ccc3c(c2)OCO3)C(=O)/C(=C/c2ccc3c(c2)OCO3)C1	99*	-3	0	87*	1	-31	36	68*
COc1ccc(N(S(=O)(=O)c2ccccc2)S(=O)(=O)c2ccccc2)c(N)c1	37	1	2	30	2	-4	/	/
COc1ccc(-c2n[nH]c(C)c2-c2cscn2)c(O)c1	4	-3	-1	-6	1	-6	/	/
CCCCn1c(-c2ccccc2)cnc1SCC(=O)NCCc1ccc(OC)c(OC)c1	12	-17	1	-6	2	-16	/	/
CCN(CCCNC(=O)CNC(=O)c1nn(-c2ccc(OC)cc2OC)c(=O)c2ccccc12)c1cccc(C)c1	-3	6	1	5	1	31	/	/
CCC(=O)Nc1sc(Cc2ccc3c(c2)OCO3)c(C)c1C(N)=O	4	-13	3	8	1	10	/	/
SMILES	Mdm2-MdmX inh	Beta apoptosis	PP1 inh	CSC inhib	PP5 primary	Calb FLC	Mdm2-MdmX conf	FLuc counter
COc1ccc(C2=Nn3c(nnc3-c3ccccc3F)SC2)cc1OCC1CC1	84*	18	/	57	/	/	62*	37*
COc1ccc(-c2ccc(F)cc2)cc1[C@H]1[C@H]2C=CC[C@@H](C)[C@@H]2C(=O)N1Cc1ccccc1	61*	-6	9	-6	2	-7	44*	50*
CCOC(=O)C(C(=O)OCC)c1cc(Br)c2noc3c2c1C(=O)c1ccccc1-3	100*	33	7	117*	-1	16	95*	1
N#CCN(N=Nc1ccccc1)c1ccccc1	9	-7	1	5	2	-25	/	/
O=C(CSc1nc2ccccc2c(=O)[nH]1)Nc1ccc(N2CCOCC2)c(Cl)c1	16	7	1	-4	-1	-3	/	/
COc1cccc(CNC23CC4CC(CC(C4)C2)C3)c1OCc1ccccc1	52*	26	-3	55	1	?	43*	59*
CCOC(=O)N1CCN(Cc2cc(Cl)c3cccnc3c2O)CC1	64*	103*	11	19	2	116*	51*	38*
Cc1ccccc1NC(=O)Cn1cnc2c(oc3ccccc32)c1=O	-2	0	-5	-5	4	1	/	/
O=C(O)c1cccc(COc2ccccc2Cl)c1	69*	3	-3	-8	1	4	69*	50*
CCOc1cc(C2C(C#N)=C(N)OC(C)=C2C(C)=O)c(Br)c(Br)c1OC(C)C (stereo not drawn)	64*	5	4	41	5	5	47*	49*
CCOC(=O)Cc1csc(NC(=O)c2ccc(N3CCOCC3)cc2[N+](=O)[O-])n1	26	0	-4	/	1	/	/	/
Oc1ccc(-c2[nH]ncc2-c2ccc(Br)cc2)c(O)c1	56*	3	/	12	/	7	20	/
Cc1ccc(-c2nc3ncccc3o2)cc1NC(=O)CC(C)C	-5	7	1	-4	3	5	/	/
CCCn1c(=O)c(C(=O)Nc2ccccc2C(=O)OC)c(O)c2ccccc21	11	-3	-3	42	0	-24	/	/
